# Results taken from the supplement of paper PMC10338343.
# ± gives the standard deviation. Over roughly 5,500 sequences, “pre-steady-state target cleavage rate” has its median near 0.1; the highest 2% begin near 0.64. The list comes from a sample in which the highest values are over-represented; it also holds similar and randomly drawn sequences.
# Test system: MIWI (PIWIL1) piRISC loaded with piRNA #2 (30 nt)
# Assay: pre-steady-state target cleavage rate (min^-1); MIWI and MILI are mouse PIWI proteins and EfPiwi is from a freshwater sponge; tags in brackets are library labels; higher = faster piRNA-guided slicing of the target
# Conditions: guide: piRNA #2 5'p-UUAGGUAACCCAGUAGAUCCAGAGGAAUUC; auxiliary factor: 500 nM mouse GTSF1
# How it was run: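 Cleave-'n-Seq reactions paired 0.1 nM transcribed, DNA-blocked target RNA library with 1 nM active affinity-purified piRISC holding one synthetic guide, plus or minus 500 nM GTSF1 partner protein, in HEPES–potassium acetate buffer at 33 °C for 0–8 or 0–960 min. After sequencing of uncleaved targets and normalisation to depth and weakly complementary targets, the pre-steady-state cleavage rate was taken from a burst-and-steady-state fit. Three trials were pooled, and k3 was capped at 0.0001 min^-1.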
row,Sequence,pre-steady-state target cleavage rate
1,CAAUUCCUCUGGAUCUACUGGUUACCUAA,0.19 ± 0.046
2,CUUUUCCUCUCGAUCUACUGGCUUACCUAA,0.201 ± 0.016
3,CAAUUGCUCUGGAUCUACUGGGUUACCAAA,0.429 ± 0.071
4,CUAUACCUCUGGAUCUACUGCGUUACCUAA,0.732 ± 0.066
5,GAAUUCCACUGGAUCUACUGCGUUACCUAA,0.744 ± 0.063
6,CUUAAGGGCUGGAUCUACUGGGUUACCUAA,0.159 ± 0.037
7,CUUAAGCUCCUGGAUCUACUGGGUUACCUAA,0.181 ± 0.021
8,CAUUUCCUCUCGAUCUACUGGGUUACCUAA,0.808 ± 0.052
9,CUUAUCCUCUGGAUCUACUGGGUUACCGUAA,0.344 ± 0.063
10,CUUAAGCUCUGGAUCUACUGGCUUACCUAA,0.0576 ± 0.012
11,CUAUACCUCAGGAUCUACUGGGUUACCUAA,0.465 ± 0.051
12,CAAUUCCUCUCGAUCUACUGGGUUACCUUA,0.69 ± 0.056
13,CAAUUCCUCACGAUCUACUGGGUUACCUAA,0.784 ± 0.05
14,CAUUUCCUCUGGAACUACUGGGUUACCUAA,0.612 ± 0.044
15,CUUAAGGUCUGGAUCUUCUGGGUUACCAAA,0.0379 ± 0.015
16,CUAUUCCACUGGAUCUACUGGGUUACCUAA,0.588 ± 0.061
17,GAAUUCCUCUCGAUCUACUGGGUUUCCUAA,0.524 ± 0.06
18,CUAUUCCUGACGAUCUACUGGGUUACCUAA,0.133 ± 0.023
19,CUUAAGGUCUGGAUCUACUGGGUUAGCCUAA,0.185 ± 0.025
20,GAAUUCCUCUAGAUCUACUGGGUUACCUAA,0.731 ± 0.05
21,GUAUUCCUCUCGAUCUACUGGGUUACCUAA,0.193 ± 0.044
22,GAAUUCCUCUGGCUCUACUGGGUUACCUAA,0.586 ± 0.038
23,CAAUACCUCUGGUUCUACUGGGUUACCUAA,0.909 ± 0.066

row,Sequence,pre-steady-state target cleavage rate
1,CAUUUCCUCAGGAUCUACUGGGUUACCUAA,0.701 ± 0.054
2,CUAUUCCUCUCGAUCUACUGGGUUACGUAA,0.935 ± 0.047
3,CAAUUCCUCUGGUUCUACUGGGUUACCUAA,0.868 ± 0.05
4,GAAUUCCACAGGAUCUACUGGGUUACCUAA,0.408 ± 0.05
5,GAAUUCCUCUGGUUCUACUGGGUUACGUAA,0.618 ± 0.035
6,CUUAAGGACGGAUCUACUGGGUUACCUAA,0.0543 ± 0.039
7,GAAUUCCUCUGGAUCUACUGGGUUUGGUAA,0.244 ± 0.061
8,CUUUUCCUCUCGAUCUUCUGGGUUACCUAA,0.63 ± 0.051
9,GAAUUCCUCUCGAUCUACUGCGUUACCUAA,0.691 ± 0.063
10,CAAUUCCUCUGCAUCUACUGGGUUACCUAA,0.57 ± 0.049
11,CUUAUCGUCUGGAUCUACUGGGUUACCUUA,0.295 ± 0.066
12,GAAUUCCUCCUGGAUCUACUGGGUUACCUAA,0.445 ± 0.047
13,GUAUACCUCUGGAUCUACUGGGUUACCUAA,0.642 ± 0.23
14,CAUUUCCUCUGGUUCUACUGGGUUACCUAA,0.772 ± 0.046
15,CUAUUCCUCUGGAUCUACUGCGUUACGUAA,0.539 ± 0.08
16,GAAUUCCUCUCGAUCUUCUGGGUUACCUAA,0.62 ± 0.064
17,CUAUUCCACUGGAUCUACUGGGUUUCCUAA,0.448 ± 0.066
18,CAAUUCCUCUUGAUCUACUGGGUUACCUAA,0.866 ± 0.044
19,GUAUUCCUCAGGAUCUACUGGGUUACCUAA,0.0863 ± 0.033
20,CUUAAGGACUGGAUCUACAGCGUUACCUAA,0.00714 ± 0.0051
21,CUAUUCCUCUGGAUCUACUGAGUUACCUAA,0.823 ± 0.06
22,CUAUUCCUCUGGAUCUACUGGGUUAGCCUAA,0.51 ± 0.063
23,CAAUUCCUCUGGAUCUACAGGGUUAGCUAA,0.157 ± 0.054

row,Sequence,pre-steady-state target cleavage rate
1,CUUAAGGACUGGAUCUACUGGGUUACCGUAA,0.0402 ± 0.032
2,GAAUUCCUCUGGAACUAGUGGGUUACCUAA,0.221 ± 0.027
3,GAAUUCCUCUGGAUUACUGGGUUACCUAA,0.413 ± 0.04
4,CUUUUCCUCUGGAUCUACUGGGAUUCCUAA,0.087 ± 0.033
5,CUUAACCUCUCGAUCUUCUGGGUUACCUAA,0.47 ± 0.044
6,CUUAACCACUGGAUCUACUCGGUUACCUAA,0.0483 ± 0.01
7,CUUAUGCUCUGGAUCUACUGGGUUACGUAA,0.534 ± 0.042
8,CUUUUCCUCUGGAUCUACUGGGUUACAUAA,0.738 ± 0.042
9,CUUUUCCACUCGAUCUACUGGGUUACCUAA,0.547 ± 0.033
10,CUUAAGGUCUGGAACUAGUGGGUUACCUAA,0.0577 ± 0.017
11,CUUAAGGUGAGGAUCUACUGGGUUACCUAA,0.0307 ± 0.01
12,CUAUUCCUCUGCUUCUACUGGGUUACCUAA,0.516 ± 0.04
13,CUAUUCCUCUGGCUCUACUGGGUUACCUAA,0.612 ± 0.042
14,CUAUUCCAUCUGGAUCUACUGGGUUACCUAA,0.537 ± 0.053
15,CAAUUCCACUGGUUCUACUGGGUUACCUAA,0.593 ± 0.041
16,GAAAUCCUCUCGAUCUACUGGGUUACCUAA,0.586 ± 0.054
17,CUAUUCCUCUGGGAUCUACUGGGUUACCUAA,0.514 ± 0.042
18,CAAUUCCUCUGGAACUACUGGGUUACCAAA,0.289 ± 0.055
19,CAAUUCCACUGGAACUACUGGGUUACCUAA,0.408 ± 0.042
20,GUAUUCCUCUGGUUCUACUGGGUUACCUAA,0.0955 ± 0.034
21,CUUAAGUUCUGGAUCUACUGGGUUACCUAA,0.274 ± 0.04
22,CUUAUCCUCUGGAUCUACUGGAUUACCUAA,0.402 ± 0.049
23,CAAUUCCUCUGGAUCUACUCGGUUUCCUAA,0.0763 ± 0.028

row,Sequence,pre-steady-state target cleavage rate
1,CAAUUCCACUGGAUCUACUGCGUUACCUAA,0.468 ± 0.067
2,CUAUUCCUCUGGAUCUACUCCGUUACCUAA,0.0198 ± 0.0061
3,CUUAACCUCUGGAUCUACUGAGUUACCUAA,0.646 ± 0.047
4,CUUUUCCUCUGGAUCUACUGGUGUUACCUAA,0.00402 ± 0.0035
5,CUUAACCUCAGGAUCUAGUGGGUUACCUAA,0.128 ± 0.017
6,CUUAAGGACAGCAUCUACUGGGUUACCUAA,0.00648 ± 0.0035
7,CUUAAGGAGUAGAUCUACUGGGUUACCUAA,0.00567 ± 0.0048
8,CUUAUCCUCUGGAUCUACUCGGUUACCUAA,0.0981 ± 0.018
9,CUAUUCCUCUGGUUCUACUGGGUUACCUUA,0.371 ± 0.057
10,CUUAUCCUCUGGAUCUACUGGGAUUCCUAA,0.103 ± 0.04
11,GAAUUCCUCUGAUCUACUGGGUUACCUAA,0.454 ± 0.062
12,CUUAAGGUCUGGAUCUUCUGGGAUACCUAA,0.0453 ± 0.017
13,CUUUUCCUCUUGGAUCUACUGGGUUACCUAA,0.346 ± 0.033
14,CUUAAGGUCUGGAUCAACUGGGUUACGUAA,0.293 ± 0.039
15,GAAUUCCUGUGGAUCUACUGGGUUACGUAA,0.637 ± 0.063
16,CGAUUCCUCUGGAUCUACUGGGUUACCUAA,0.329 ± 0.048
17,GAAUUCCACUGGAUCUACUGGGUUAGCUAA,0.668 ± 0.12
18,CUAUUCCUCUCGAUCUACUCGGUUACCUAA,0.196 ± 0.017
19,CAAUUCCUCUGGAUCUACAGGGUUUCCUAA,0.178 ± 0.026
20,GAAUUCCUCUGGAUCUACUGUGUUACCUAA,0.673 ± 0.06
21,CUUAUCCUCUGGAUACUACUGGGUUACCUAA,0.419 ± 0.059
22,CAAUUCCUCUGGAUCUACUGGGUUACCUGAA,0.438 ± 0.14
23,GAAUUCCUCAGGAUCUACUGGGUUACCUAA,0.483 ± 0.048
